LDHA inh – blocks human lactate dehydrogenase A; P00338; purified LDHA, NADH/diaphorase-resazurin fluorescence; active compounds read low; activity change, % (values are at about 110 or 230 µM); 0.15% of 480,000 active; AID 1347041; in the data active means activity change below about -30%; inconclusive means mostly about -25% to -30%;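 further: plate controls were DMSO wells for no effect and wells without enzyme for full effect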
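Human LDH5 (2 nM) was incubated with 0.06 mM NADH and 0.2 mM pyruvate for 5 min at room temperature in Tris pH 7.4. Remaining NADH was coupled through diaphorase/resazurin, and resorufin fluorescence was read at 0 and 20 min.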
DT40 TDP1 CPT – growth inhibition of DT40 Tdp1-/-;hTDP1 cells with camptothecin (screen for TDP1 inhibitors) | chicken DT40 Tdp1-/-;hTDP1 cells + 20 nM CPT, ATP luminescence, 48 h | Potency, µM (series often up to 46.2 µM), for inactives: top-dose activity change, negative = growth inhibition, actives largely listed as inhibitors | 12% of 420,000 active | AID 686979; further: potency means the concentration at half of the fitted maximal effect; nearly all actives have a fitted effect of over 55% in size
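Cell growth measured by CellTiter-Glo luminescence after a minimum 48 h, 37 C compound exposure with 20 nM CPT in Tdp1-knockout DT40 cells stably expressing hTDP1, seeded 400/well; qHTS titration format.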
IL-1B inflam inh – inhibitors of inflammasome signaling (IL-1 beta secretion) | THP-1 LPS/ATP IL-1B secretion, AlphaLISA, 16 h; active compounds read low | activity change, % at 57.5 µM | 4.7% of 360,000 active; in the data active means activity change below about -50%; inconclusive means mostly about -30% to -49%
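THP-1 cells pretreated 1 hr with compounds (up to 57.5 uM final), then stimulated with LPS (250 ng/mL final) plus ATP (1.25 mM final); secreted IL-1B measured by AlphaLISA after 16 hr, decreased signal indicating inhibition.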
DT40 TDP1 no CPT – qHTS for Inhibitors of human tyrosyl-DNA phosphodiesterase 1 (TDP1): qHTS in cells in absence of CPT. DT40 Tdp1-/- hTDP1 cells, no CPT, ATP luminescence, 48 h. Potency, µM (doses to about 46.2 µM), for the others: at the highest dose activity change, negative = growth inhibition, most hits filed as inhibitors. 15% of 420,000 active. AID 686978, 2013; further: potency means the concentration at half of the fitted maximal effect; nearly all actives have a fitted effect of over 55% in size
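Readout: luminescence from CellTiter-Glo after 30 min in the dark at RT. Cells: DT40 Tdp1-/- with stable hTDP1, 400/well. Exposure: compounds alone, ≥48 hr, 37 °C.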
Gal4-VP16 FLuc – Gal4-VP16 reporter inhibition counter-screen. Potency, µM (series often up to 53.6 µM), inactives show at the top dose activity, negative = inhibition, hits mostly inhibitors. Drosophila S2 Gal4-VP16 UAS-luciferase, luminescence, 20 h. 3.5% of 310,000 active. AID 2546;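 further: Gal4-VP16 expression switched on by copper sulfate through the metallothionein promoter; potency means the concentration at half of the fitted maximal effect; nearly all actives have a fitted effect of over 50% in size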
RORg inh – blocks mouse ROR gamma transcriptional activity; P51450; Drosophila S2 Gal4-RORgamma UAS-luciferase reporter, 20 h; Potency, µM (top dose mostly 53.6 µM), for inactives: top-dose activity change, negative = inhibition, usual class: inhibitors; 5.4% of 310,000 active; further: potency means the concentration at half of the fitted maximal effect; nearly all actives have a fitted effect of over 60% in size
Target sequence (P51450 whole entry, looked up, the tested form may be a part): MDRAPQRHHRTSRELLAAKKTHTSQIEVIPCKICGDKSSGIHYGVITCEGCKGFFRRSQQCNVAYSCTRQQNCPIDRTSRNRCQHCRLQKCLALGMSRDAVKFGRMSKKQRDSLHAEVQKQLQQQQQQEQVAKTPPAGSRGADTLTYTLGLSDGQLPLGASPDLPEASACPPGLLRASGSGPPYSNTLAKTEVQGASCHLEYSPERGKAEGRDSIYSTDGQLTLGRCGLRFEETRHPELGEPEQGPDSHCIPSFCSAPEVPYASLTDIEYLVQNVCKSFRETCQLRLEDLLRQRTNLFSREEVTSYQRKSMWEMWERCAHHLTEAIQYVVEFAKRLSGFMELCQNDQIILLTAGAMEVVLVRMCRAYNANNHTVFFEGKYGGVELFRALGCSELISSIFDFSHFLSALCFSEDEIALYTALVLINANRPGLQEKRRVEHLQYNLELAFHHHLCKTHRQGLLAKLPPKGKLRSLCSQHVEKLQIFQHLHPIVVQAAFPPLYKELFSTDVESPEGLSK
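In this cell-based reporter format, copper sulfate (700 uM final) drives Gal4–ROR gamma fusion expression from a metallothionein promoter in Drosophila Schneider cells; compounds preincubated 1 hr, reporter read after 20 hr at ambient temperature.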
Numbers without * were called inactive; i = inactive; ? = inconclusive; . = no result shown; [ ] = remark or other dose. The list is not random: actives were taken first. Their share in the collection is about 18%. Unless noted, the call rests on the fitted dose curve; in most records, active means well fitted curve in the direction sought with a large enough effect; inconclusive means small, poorly fitted or top-dose-only effect, or another doubt; inactive means no such curve, though single readings can be large; an effect the other way counts as inactive or inconclusive. Unless noted, on the % scale 0 is the no-effect control and ±100 the full control effect.

SMILES	LDHA inh	DT40 TDP1 CPT	IL-1B inflam inh	DT40 TDP1 no CPT	Gal4-VP16 FLuc	RORg inh
C/C(=N/NC(=O)CNc1ccc(C)cc1)c1ccc(Br)s1	0	18µM*	-1	18µM*	1%	4%
N#C/C(=C(/O)CN1CCOCC1)c1nc2ccccc2s1	-1	8%	2	-28%	-1%	22%
CC1CCc2c(sc3ncnc(SC(C)C(=O)NCC4CCCO4)c23)C1 (configuration not stated)	-3	26µM*	2	21µM*	.	.
Cc1scc(C(=O)N/N=C/c2ccco2)c1C	-4	-22%	-8	-13%	-5%	-38%
CCC(=O)N1CCc2cc(S(=O)(=O)NC(CC(C)C)C(=O)NCc3cccc(OC)c3)ccc21 (configuration not stated)	-31*	-2%	.	-14%	.	.
O=C(NCCCCNC(=O)C1CC1)C1CC1	-7	.	.	.	.	.
COc1cccc(CN2CCN(S(=O)(=O)c3ccc(Cl)s3)CC2)c1	-2	3%	-51*	-4%	-14%	31%
CCC(=O)NC(C)c1nc2ccccc2n1C (configuration not stated)	-3	4%	-15	-7%	.	1%[0.365 µM]
CCOc1ccc(/C=N/Nc2cc(N3CCOCC3)nc(C)n2)c(O)c1	-8	?	74	?	11µM*	7.1µM*
COC(=O)c1ccccc1S(=O)(=O)N1CCC(C(=O)NCCc2ccccn2)CC1	15	.	.	.	.	.
O=C(CC1S/C(=N/N=C/c2cccs2)NC1=O)Nc1ccccc1F (configuration not stated)	-6	-23%	15	-4%	-23%	8.9µM*
CC(=O)c1cccc(NC(=O)c2ccc3c(c2)CCN3S(=O)(=O)c2ccccc2)c1	-17	15µM*	7	21µM*	13µM*	?
CN=C1CC(SC)=C1c1ccc(C)cc1	7	16µM*	-22	21µM*	11%	-4%
Cc1cc(C)n2c(Nc3ccc(Cl)cc3)c(-c3ccsc3)nc2n1	2	?	.	?	.	.
CNc1c(NC(=O)Cc2cccs2)c(=O)oc2ccccc12	-8	.	.	.	.	.
COc1ccc(Nc2ccc3cc(S(=O)(=O)N4CCCC4)ccc3n2)cc1OC	6	18µM*	.	21µM*	.	.
COc1ccc(S(=O)(=O)N2CCN(Cc3ccc(Cl)cc3)CC2)cc1	-21	?	-65*	?	.	1%[0.365 µM]
CC1CCC2C(=O)N(c3ccc(Cc4ccncc4)cc3)C(=O)C2C1 (configuration not stated)	0	5.8µM*	0	10µM*	6.3µM*	11µM*
Cc1cc(C)c(OCC(=O)N/N=C/c2ccc3c(c2)OCO3)c(C)c1	2	2.9µM*	7	5.8µM*	?	-36%
CC(C)(C)c1ccc(S(=O)(=O)N2CCN(c3nc(-c4cccs4)nc4ccccc34)CC2)cc1	-9	-12%	.	?	.	.
O=[N+]([O-])c1ccc2c([N+](=O)[O-])ccc3c2c1CC3	2	18µM*	?	18µM*	.	.
Cc1cc(C)c(NC(=O)COC(=O)c2cc([N+](=O)[O-])ccc2N2CCOCC2)c(C)c1	-4	-12%	i	-5%	-5%	25%
CC[C@]12c3[nH]c4ccc(Cl)cc4c3CCN1C(=O)[C@@H](CC(=O)NCC13CC4CC(CC(C4)C1)C3)C[C@@H]2C(=O)N1CCN(C(=O)C2CC2)CC1	-3	8.2µM*	0	3.3µM*	.	.
Cc1ccccc1C(=O)NC(=S)N(Cc1ccccc1)c1ccccn1	-4	?	-5	?	.	.
CC(C)(C)N(Cc1ccccc1)C(=O)c1cc2ccccc2o1	-13	?	5	12µM*	.	.
SMILES	LDHA inh	DT40 TDP1 CPT	IL-1B inflam inh	DT40 TDP1 no CPT	Gal4-VP16 FLuc	RORg inh
CCC1C(=NO)C(CC)C(c2ccccc2)NC1c1ccccc1 (configuration not stated)	-4	?	-51*	?	?	?
O=C(CSc1nc2ccccc2o1)N1CCCCC1	-4	.	.	.	.	.
O=C(CCc1ccccc1Cl)NCc1cccc(C(F)(F)F)c1	0	.	.	.	.	.
CNC(NC(=O)c1ccc(Cl)cc1)C(Cl)(Cl)Cl (configuration not stated)	-24	.	.	.	.	.
COc1ccc(CC(N)c2csc(NC(=O)NCCc3ccccc3)n2)cc1 (configuration not stated)	-10	?	?	?	.	.
C[C@@H](C(=O)N1CCN(c2ccc(F)cc2)CC1)n1cnc2ccccc2c1=O	2	.	.	.	.	.
O=C(NCC1CCCO1)Nc1c(NC2CCCCC2)c2ccccc2oc1=O (configuration not stated)	1	.	.	.	.	.
Cc1ccc(CN=Cc2[nH]c3ccc(Br)c(Cl)c3c2O)cc1	14	?	0	21µM*	?	13µM*
COc1cc(/C=C/c2cccc[n+]2C)ccc1OCC(=O)Nc1ccccc1	-12	-31%	-17	-20%	0%	-2%
O=C(OCc1ccccc1)N1CCC2CC1c1ccc(N3CCNCC3)cc12 (configuration not stated)	-14	9.2µM*	-15	7.3µM*	.	.
CCCC(=O)Nc1ccc(-c2nc3ccc(C)cc3o2)cc1	-1	.	.	.	.	.
Cc1ccc(-n2nc(C)c3c(C)c(CCC(=O)NCc4ccccc4Cl)c(C)nc32)cc1C	-4	-4%	.	?	.	.
FC(F)(F)c1cccc(Cc2noc(CN3C[C@@H]4CCC[C@H]3C4)n2)c1	0	-18%	-19	-27%	8%	11%
O=C(N/N=C/c1ccccn1)c1cc(Br)ccc1O	-6	?	118	?	4.5µM*	4µM*
Cc1ccccc1OCC(=O)NCC(c1ccc(Cl)cc1)N1CCCCC1 (configuration not stated)	3	21µM*	.	13µM*	.	.
CCC(NC(=O)Nc1ccc(OC)c(OC)c1)c1c(-n2cccc2)sc2c1CCN(C)C2 (configuration not stated)	-5	?	.	?	.	.
COc1ccc2cc(C(N)=O)c(=Nc3ccccc3)oc2c1	-13	?	-24	15µM*	-4%	16%
